This note sets out measurements from PubChem BioAssay AID1347416 (National Center for Advancing Translational Sciences (NCATS), 2020).

Screen size: about 4,100 compounds; about 1,600 (39%) were called active. About 25% were inconclusive and are not listed. Calls follow the shape of the dose curve; as a rule, active = well fitted inhibition curve with a large enough effect; inconclusive = small, poorly fitted or top-dose-only effect; inactive = no such curve, though single readings can be large or run the other way. Some of the results follow.
Potency is read from the fitted curve at half-maximal effect.

This assay can be described thus: qHTS Validation assay for Inhibitors of Plasmodium falciparum Dd2 growth in vitro. Also: nearly all actives have a fitted effect of over 70% in size. The conditions noted are these: P. falciparum Dd2 in RBCs, SYBR Green growth, 72 h; series mostly up to 28.7 µM. Put shortly: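 P. falciparum Dd2-infected red blood cells (2.5% hematocrit, 0.3% parasitemia) grown 72 h at 37 °C under 5% O2 with compounds in a titration, 29 uM to 0.5 nM final. Growth read as SYBR Green-1 fluorescence after ~16 h lysis; artesunate 300 nM as positive control.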
(In general: qHTS replaces the single test concentration by a dilution series.)
In the case of `O=C(Nc1ccc2c(N3CCCC3)ncnc2c1)c1cccc(Br)c1`, the Potency was 0.668 µM (active).
`CC(C)NC(=O)N1CCN(S(=O)(=O)c2ccccc2)[C@@H](C(=O)N[C@H](Cc2c[nH]c3ccccc23)C(N)=O)C1`: the Potency entry is “inactive”.
Regarding `O=[S+]1([O-])NCC2(CCCN(Cc3ccc(OC(F)(F)F)cc3)C2)Nc2ccccc21` (stereo not given), the Potency result is “inactive”.
In the case of `CCN1c2cc(C(=O)Nc3ccc4c(c3)CCC4)ccc2C(=O)N2CCCCC21` (stereo not given), the Potency result is “inactive”.
Under `O=C(NNc1nc(-c2ccc(Br)cc2)cs1)c1ccco1` stands 5.31 µM (active).
Regarding `CCOc1ccc(C2=C(C(C)=O)Sc3nnc(C)n3N2C(C)=O)cc1`, the Potency was 5.31 µM (active).
Under `CCc1nc2c(c(-c3ccc(Cl)cc3)n1)CCN(CC1CCCCC1)CC2` stands “inactive”; under `CCCC(=O)N=C1SC2CS(=O)(=O)CC2N1c1ccc(CC)cc1` (stereo not given), “inactive”; under `Cc1nc(-c2ccc(Cl)cc2)sc1CCNC(=O)c1ccco1`, “inactive”.
The value for `COc1ccc(NC(=O)c2c(C)oc3ccc(O)c(CN4CCCC(C)C4)c23)cc1Cl` (stereo not given) was 0.944 µM (active); that for `Oc1ccc(Cl)cc1CNCC1CCCCC1` was 4.22 µM (active); that for `O=C(NC(=S)Nc1ccc2c(c1)OCCO2)c1ccccc1F` was “inactive”.
Turning to `OC(CNCc1cccc(Cl)c1)c1ccccc1` (stereo not given), the Potency is 4.73 µM (active).
The value for `COc1cccc(C(=O)N2CCC(N3C[C@H](O)C[C@H]3C(=O)N3CCc4ccccc4C3)CC2)c1` was 8.41 µM (active).
Under `CNC(=O)[C@@H]1C[C@H](n2cc(CN(C)C(=O)NCC3CCCCC3)nn2)CN1` stands “inactive”; under `CCN(CC)c1cc(C)c2cc(NC(=O)c3ccc(Br)o3)ccc2n1`, 6.68 µM (active); under `COc1ccc(CCNC(=O)CCc2c(C)nc3c(c(C)nn3-c3ccc(C)c(C)c3)c2C)cc1OC`, 0.668 µM (active).
Consider `O=C(Nc1sc2c(c1C(=O)NCc1ccco1)CCCC2)c1cc(=O)c2ccccc2o1`, for which the Potency is 10.6 µM (active).
Under `COc1ccc(CN2CCCn3nc(C)c(-c4ccccc4Oc4ccccc4)c32)cc1O` stands 9.44 µM (active); under `COc1ccc(-c2cc3ccc(O)c(CN4CCCC(C)C4)c3oc2=O)cc1` (stereo not given), 2.37 µM (active).
As to `CCC(C)NC(=O)C1COC2(CCN(C(=O)c3cccc(Cl)c3)CC2)N1C(=O)c1ccccc1C` (stereo not given), the Potency result is “inactive”.
The value for `Cc1cccc(Oc2nc(-c3ccccn3)nc3ccccc23)c1` was 7.5 µM (active); that for `COc1ccc(CC(=O)N[C@@H]2CN(c3ccccn3)C[C@H]2CN(C)C)cc1` was “inactive”.
Under `Cc1csc(Nc2ccc3c(n2)CN(Cc2ccccc2C)C(=O)CO3)n1` stands 19.3 µM (active); under `Cc1cc[n+](CC(=O)Nc2cccc(C)c2)cc1`, “inactive”.
Turning to `CCCCCn1c(=O)[nH]c2cc(C(=O)NCc3ccc(OC)cc3)ccc2c1=O`, the Potency entry is “inactive”.
Under `Cc1ccc(-c2nc(NC(=O)c3cc(C(C)(C)C)nn3C)sc2C)cc1Cl` stands 10.6 µM (active); under `CN(C)c1cccc(C(=O)N2CCC(c3n[nH]c(=O)n3-c3ccccc3)CC2)c1`, “inactive”.
Consider `COc1ccc(S(=O)(=O)N2CCC(CC(=O)NCc3ccccc3)C2)cc1` (stereo not given), for which the Potency result is “inactive”.
The value for `CCCNC(=O)N1CC(Oc2cccc(-c3nc(-c4ccccc4)no3)c2)C1` was 13.3 µM (active).
Under `CCOC(=O)c1c(C)[nH]c(C(=O)OCc2c(C)noc2C)c1C` stands “inactive”; under `Cc1ccc2[nH]c(-c3ccccc3)cc(=O)c2c1`, 4.73 µM (active); under `COc1cc(NC(=O)Cn2c(=O)n(CC3CCCO3)c(=O)c3ccccc32)cc(OC)c1` (stereo not given), “inactive”.
The value for `CCC(Sc1nc2c(c(=O)n1CC)SC(C)C2)C(=O)OC` (stereo not given) was “inactive”; that for `O=S(=O)(c1ccc(F)cc1)N1CCN(C(=S)NC2CC2)CC1` was 3.35 µM (active); that for `c1csc(-c2cn3ccc4ccccc4c3n2)c1` was “inactive”.
Turning to `O=C1NCCCCCCN(C(=O)C2CCCC2)[C@H]2CCCC[C@@H]12`, the Potency result is “inactive”.
Under `CC(C)c1ccccc1NC(=O)Cn1cccc1-c1nc(-c2ccc(F)cc2)no1` stands 2.99 µM (active); under `O=C1CCC2(CCN1)CCN(S(=O)(=O)c1cccnc1)CC2`, “inactive”.
The value for `Cn1cccc1CN1CCn2c(nnc2-c2ccccc2)C1` was “inactive”; that for `CC1=C(C(=O)Nc2ccc(C)cc2C)C(c2cc(Br)ccc2F)n2ncc(C(=O)Nc3ccc(C)cc3)c2N1` (stereo not given) was 1.5 µM (active).
Under `O=C(c1ccccc1OCC1CCCN(Cc2ccncc2F)C1)N1CCCCC1` (stereo not given) stands 10.6 µM (active); under `O=S(=O)(c1ccc(Cl)cc1)N1CCN(C(=S)NCC2CCCO2)CC1` (stereo not given), 1.88 µM (active); under `O=c1c(-c2ccccc2)n[nH]c2ccccc12`, “inactive”.
On to `COc1ccc(-c2ccccc2NC(=O)C2CCCN(Cc3c(O)cccc3OC)C2)cc1` (stereo not given), for which the Potency is 2.11 µM (active).
With `COc1ccc(Nc2cc(C)nc(NCc3ccccc3)n2)cc1`, the Potency was 13.3 µM (active).
For `O=C(O)CCC(=O)Nc1ccc(-n2ccc(C(F)(F)F)n2)cc1`, the Potency result was “inactive”.
In the case of `Cc1cc(C)c(CNC(=O)c2cc(-c3ccnn3C)cc3c2OCCN3C(C)C)c(=O)[nH]1`, the Potency is 15.3 µM (active).
Under `CCN1CCN(Cc2ccc(NC(=O)c3cc(NC(=O)C(=O)c4c[nH]c5ccccc45)cc(OC)c3)cc2C(F)(F)F)CC1` stands 0.668 µM (active).
`CN(CC1CCOCC1)S(=O)(=O)c1ccc(F)c(Cl)c1`: the Potency entry is “inactive”.
Under `COc1ccc(-c2noc([C@@H]3CCCN3C(=O)CCCc3ccccc3)n2)cc1` stands “inactive”.
The value for `O=C(Nc1ccc(F)cc1F)N1CCOc2ccc(CN3CCc4ccccc4C3)cc2C1` was 16.8 µM (active); that for `COc1ccc(-c2noc(N3CCN(c4ccc(C)cc4)C(C)C3)n2)cc1OC` (stereo not given) was “inactive”.
The value for `CC1=C[C@@H](CN2CCOCC2)[C@H](C(C)C)C[C@H]1Cc1nnc(-c2ccc([N+](=O)[O-])cc2)o1` was 9.44 µM (active).
With `COCc1nncn1C1CCN(C(=O)c2ccc(C)c(C)c2)CC1`, the Potency entry was “inactive”.
Under `Cc1ccc2c(C)c(C(=O)N3CCCC3c3nc(C(C)C)no3)oc2c1C` (stereo not given) stands 6.68 µM (active); under `CCc1ccc(CN(C(=O)c2cc3ccccc3oc2=O)C2CCS(=O)(=O)C2)cc1` (stereo not given), “inactive”.
Under `CCc1nn2cc(C(=O)c3cc(C)ccc3O)cnc2c1-c1ccc(F)cc1` stands 9.44 µM (active).
As for `Cc1c(Cl)cccc1Nc1nn2c(=O)c3ccc(C(=O)NCCc4ccccc4)cc3nc2s1`, the Potency is 7.5 µM (active).
Under `CCCN(CCC)CCNC(=O)c1cc2c(-c3ccc(Cl)cc3)nn(C)c2s1` stands 0.596 µM (active).
